Compounds without any hit were thinned out: in the full panel of roughly 83,000, 20% have a hit.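 For each line, cells grew in 96-well plates with the test compound present at a single concentration for 48 hours.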 The source made the active and inactive calls. Rule for the calls: active = growth percent below 10; inactive = the rest.
Experiments:
Test in all cases: NCI-60 one-dose screen, 48 h (100 = growth as untreated, 0 = no growth, -100 = all killed)
Settings in all cases: 10 µM unless noted
NCI-H23 lung = test system: NCI-H23 lung
NCI-H226 lung = test system: NCI-H226 lung
NCI-H322M lung = test system: NCI-H322M lung
HOP-62 NSCLC = test system: HOP-62 NSCLC
NCI-H460 lung = test system: NCI-H460 lung
HOP-92 NSCLC = test system: HOP-92 NSCLC
NCI-H522 lung = test system: NCI-H522 lung
A549/ATCC NSCLC = test system: A549/ATCC NSCLC
786-0 renal = test system: 786-0 renal
COLO 205 colon = test system: COLO 205 colon

Measured: growth

CC[C@H](C)[C@H](NC(=O)N[C@@H](C)c1ccccc1)C(=O)N(C)[C@H](C[C@@H](OC(C)=O)c1nc(C(=O)N[C@@H](Cc2ccccc2)C[C@H](C)C(=O)OC)cs1)C(C)C
inactive: NCI-H23 lung 27% | NCI-H226 lung 30.7% | NCI-H322M lung 51.2% | HOP-62 NSCLC 22.7% | HOP-92 NSCLC 73.1% | A549/ATCC NSCLC 31.3% | 786-0 renal 10.9%
active: NCI-H460 lung 3.57% | NCI-H522 lung -39.1% | COLO 205 colon -46.8%

C=C1C[C@](OC)([C@H](O)C(=O)N[C@@H](OC)[C@@H]2C[C@@H](O)C(C)(C)[C@@H](C[C@@H](COC)OC)O2)O[C@H](C)[C@@H]1C
active: NCI-H23 lung -27.7% | NCI-H226 lung -75.5% | NCI-H322M lung -21% | HOP-62 NSCLC -35.4% | NCI-H460 lung -41.4% | HOP-92 NSCLC -65.1% | NCI-H522 lung -55.1% | A549/ATCC NSCLC -49.1% | 786-0 renal -61.9% | COLO 205 colon -15.6%

c1cnc2[nH]cc(-c3csc(-c4cn(CCCCN5CCCCC5)c5ccccc45)n3)c2c1
inactive: NCI-H23 lung 95.2% | NCI-H226 lung 95.3% | NCI-H322M lung 87.4% | HOP-62 NSCLC 82.4% | NCI-H460 lung 76.3% | HOP-92 NSCLC 48.3% | NCI-H522 lung 98.5% | A549/ATCC NSCLC 83.6% | 786-0 renal 80.7%
active: COLO 205 colon 6.47%

N#CCCNc1ccccc1
inactive: NCI-H23 lung 110% | NCI-H226 lung 106% | NCI-H322M lung 110% | HOP-62 NSCLC 116% | NCI-H460 lung 111% | HOP-92 NSCLC 94.9% | NCI-H522 lung 92.8% | A549/ATCC NSCLC 113% | 786-0 renal 120% | COLO 205 colon 118%

CC(=O)c1ccc(C(=O)NCC2CCC3(CC2)OOC2(CCCCC2)OO3)cc1
inactive: NCI-H23 lung 22.8% | NCI-H226 lung 85.8% | NCI-H322M lung 89.8% | HOP-62 NSCLC 16.4% | NCI-H460 lung 88.1% | NCI-H522 lung 60.8% | A549/ATCC NSCLC 23.5% | COLO 205 colon 97.1%
active: HOP-92 NSCLC -31.4% | 786-0 renal -70.5%

CC12CC(=O)C3(SC#N)C(CCC4=CC(=O)CCC43C)C1CCC2=O (stereo not given)
inactive: NCI-H23 lung 99.1% | NCI-H226 lung 94.1% | NCI-H322M lung 96% | HOP-62 NSCLC 106% | NCI-H460 lung 96.2% | HOP-92 NSCLC 90.7% | A549/ATCC NSCLC 107% | 786-0 renal 90% | COLO 205 colon 66%
active: NCI-H522 lung -3.58%

CN(C)C(=O)Oc1ccc(Br)cc1
inactive: NCI-H23 lung 102% | NCI-H226 lung 101% | NCI-H322M lung 86.1% | HOP-62 NSCLC 93% | NCI-H460 lung 104% | HOP-92 NSCLC 107% | NCI-H522 lung 95.6% | A549/ATCC NSCLC 100% | 786-0 renal 98.6% | COLO 205 colon 102%

Cc1ccc(Nc2nc3c(s2)C2=CC[C@@H]4[C@H](CC[C@]5(C)C(=O)CC[C@@H]45)[C@@]2(C)CC3)cc1
active: 786-0 renal 9.1%
inactive: NCI-H23 lung 58.4% | NCI-H226 lung 69.5% | NCI-H322M lung 61.8% | HOP-62 NSCLC 43.4% | NCI-H460 lung 38.9% | HOP-92 NSCLC 78.6% | NCI-H522 lung 56.3% | A549/ATCC NSCLC 55.8% | COLO 205 colon 63.5%

COc1cc(C=Nc2cc(Cl)cc(Cl)c2)ccc1N(CCCl)CCCl
inactive: NCI-H23 lung 80.1% | NCI-H226 lung 76.4% | NCI-H322M lung 92.8% | HOP-62 NSCLC 95.7% | NCI-H460 lung 13.7% | HOP-92 NSCLC 77.3% | A549/ATCC NSCLC 91.9% | 786-0 renal 107% | COLO 205 colon 76.9%
active: NCI-H522 lung -84.3%

COC(=O)[C@@]1(C)CC[C@]2(C)CC[C@]3(C)C4=CC=C5C(=CC(=O)C(O)=C5C)[C@]4(C)CC[C@@]3(C)[C@@H]2C1
active: NCI-H23 lung -72.6% | NCI-H226 lung -59.1% | NCI-H322M lung -95.3% | HOP-62 NSCLC -90.6% | NCI-H460 lung -83% | HOP-92 NSCLC -86.7% | NCI-H522 lung -78.3% | A549/ATCC NSCLC -92.9% | 786-0 renal -90% | COLO 205 colon -77.2%

O=C1C2CC=CCC2C(=O)N1SC(Cl)(Cl)Cl (stereo not given)
active: NCI-H522 lung -57.1%
inactive: NCI-H23 lung 96.7% | NCI-H226 lung 106% | NCI-H322M lung 125% | HOP-62 NSCLC 95.9% | NCI-H460 lung 103% | HOP-92 NSCLC 64.7% | A549/ATCC NSCLC 108% | 786-0 renal 97.7% | COLO 205 colon 87.5%

CCCCCCCCCCCCCC[P+](CCCCCC)(CCCCCC)CCCCCC
active: NCI-H23 lung -39.3% | NCI-H226 lung -1.45% | NCI-H322M lung -11.9% | HOP-62 NSCLC -2.18% | NCI-H460 lung -59.4% | HOP-92 NSCLC -67.1% | NCI-H522 lung -71.4% | A549/ATCC NSCLC -35% | 786-0 renal -65.8% | COLO 205 colon -65.4%

O=[N+]([O-])CC(O)C(Cl)(Cl)Cl (stereo not given)
inactive: NCI-H23 lung 98.6% | NCI-H226 lung 103% | NCI-H322M lung 103% | HOP-62 NSCLC 99.8% | NCI-H460 lung 101% | HOP-92 NSCLC 93.2% | NCI-H522 lung 99.1% | A549/ATCC NSCLC 106% | 786-0 renal 103% | COLO 205 colon 98.2%

Reference: PubChem BioAssay (NCI)
